Measurements taken from PubChem BioAssay (Tox21).
Values joined by “and” are separate entries in the source; they are usually repeats but may differ in a detail not shown here. Equal values may be shown once. Results filed as inconclusive are left out. Where a structure was tested more than once in an assay, its records may differ in their call. Active and inactive are the calls of the source. Unless noted, calls follow the shape of the full dose curve.

Key:
[1] = qHTS assay to identify small molecule agonists of the peroxisome proliferator-activated receptor delta (PPARd) signaling pathway - cell viability counter screen (AID 743211; active = well fitted curve in the direction sought with a large enough effect in the repeat runs; an effect the other way counts as inactive or inconclusive; also: nearly all actives have a fitted effect of over 55% in size)
How it was run: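 Counter screen for cytotoxicity run in parallel with the PPARd reporter screen. Beta-lactamase reporter HEK293H cells exposed to compounds 17 h; ATP-based CellTiter-Glo luminescence quantified viability.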

[2] = molecular target: Peroxisome proliferator-activated receptor delta (Homo sapiens) (UniProt Q03181); assay: qHTS assay to identify small molecule agonists of the peroxisome proliferator-activated receptor delta (PPARd) signaling pathway (AID 743212)
Chain of Peroxisome proliferator-activated receptor delta (Homo sapiens) (Q03181 whole entry, looked up): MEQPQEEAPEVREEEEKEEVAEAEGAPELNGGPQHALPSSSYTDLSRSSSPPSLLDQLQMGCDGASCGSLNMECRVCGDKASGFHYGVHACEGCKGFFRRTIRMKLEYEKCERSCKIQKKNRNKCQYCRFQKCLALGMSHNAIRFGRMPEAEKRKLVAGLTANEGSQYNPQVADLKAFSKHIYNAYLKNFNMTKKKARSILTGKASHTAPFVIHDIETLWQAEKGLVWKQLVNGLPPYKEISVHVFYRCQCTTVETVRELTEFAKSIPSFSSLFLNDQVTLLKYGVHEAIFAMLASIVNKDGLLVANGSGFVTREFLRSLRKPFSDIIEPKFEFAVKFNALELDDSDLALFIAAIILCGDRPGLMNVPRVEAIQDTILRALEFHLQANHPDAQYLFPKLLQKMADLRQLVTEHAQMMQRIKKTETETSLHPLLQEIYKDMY
How it was run: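 Quantitative high-throughput agonist screen in a HEK293H beta-lactamase reporter line under UAS control. Compounds in DMSO, at 37 C. Fluorescence read after 2 h with FRET substrate at room temperature.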

[3] = qHTS assay to identify small molecule antagonists of the peroxisome proliferator-activated receptor delta (PPARd) signaling pathway - cell viability counter screen (AID 743213; active = well fitted curve in the direction sought with a large enough effect in the repeat runs; an effect the other way counts as inactive or inconclusive; also: nearly all actives have a fitted effect of over 50% in size)
How it was run: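 Luminescence from CellTiter-Glo, added after the bla read and incubated 30 min at room temperature, gives viability of HEK293H PPARd-bla cells exposed to compounds for 17 h at 37 C with 300 nM L165041.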

[4] = molecular target: Peroxisome proliferator-activated receptor delta (Homo sapiens) (UniProt Q03181); assay: qHTS assay to identify small molecule antagonists of the peroxisome proliferator-activated receptor delta (PPARd) signaling pathway (AID 743215; active = well fitted inhibition curve with a large enough effect in the signal ratio in the repeat runs, not every such curve was filed as active; the % refers to the signal ratio;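 also: cells stimulated with agonist L165041 at 300 nM final during compound exposure; series mostly up to about 62 µM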)
How it was run: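 Inhibition of L165041-driven (300 nM final) PPARd signaling is scored in HEK293H UAS-bla cells. Exposure lasts 17 h at 37 C; beta-lactamase activity is then read by FRET substrate fluorescence after 2 h at room temperature.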

[5] = molecular target: Bile acid receptor (Homo sapiens) (UniProt Q96RI1); assay: qHTS assay to identify small molecule antagonists of the farnesoid-X-receptor (FXR) signaling pathway (AID 743217; active = well fitted inhibition curve with a large enough effect in the signal ratio in the repeat runs, not every such curve was filed as active; the % refers to the signal ratio)
Chain of Bile acid receptor (Homo sapiens) (Q96RI1 whole entry, looked up): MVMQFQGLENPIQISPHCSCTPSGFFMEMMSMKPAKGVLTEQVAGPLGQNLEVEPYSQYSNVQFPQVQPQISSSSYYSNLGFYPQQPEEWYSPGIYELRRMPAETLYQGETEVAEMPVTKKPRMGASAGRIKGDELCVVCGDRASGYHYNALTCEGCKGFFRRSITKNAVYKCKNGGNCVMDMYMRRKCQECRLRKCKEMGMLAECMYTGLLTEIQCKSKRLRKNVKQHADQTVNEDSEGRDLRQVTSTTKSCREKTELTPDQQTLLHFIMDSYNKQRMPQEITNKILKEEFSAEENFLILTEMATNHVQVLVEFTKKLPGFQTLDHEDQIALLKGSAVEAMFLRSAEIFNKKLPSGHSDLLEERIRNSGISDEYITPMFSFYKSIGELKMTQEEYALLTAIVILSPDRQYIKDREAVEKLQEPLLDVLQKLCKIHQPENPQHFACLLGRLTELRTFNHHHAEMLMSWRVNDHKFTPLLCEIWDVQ
How it was run: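 Antagonist mode against 50 uM (final) chenodeoxycholic acid stimulation in FXR-bla HEK 293T cells, 16 h at 37 °C. Inhibition detected as reduced beta-lactamase activity via LiveBLAzer B/G FRET fluorescence after 2 h at room temperature.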

[6] = qHTS assay to identify small molecule agonists of the farnesoid-X-receptor (FXR) signaling pathway - cell viability counter screen (AID 743218; active = well fitted curve in the direction sought with a large enough effect in the repeat runs; an effect the other way counts as inactive or inconclusive; also: nearly all actives have a fitted effect of over 45% in size)
How it was run: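 Cytotoxicity counter-screen run in parallel, same wells: FXR-UAS-bla HEK 293T cells dosed 16 h at 37 C, viability read by CellTiter-Glo luminescence after 30 min at room temperature.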

[7] = molecular target: Bile acid receptor (Homo sapiens) (UniProt Q96RI1); assay: qHTS assay to identify small molecule agonists of the farnesoid-X-receptor (FXR) signaling pathway (AID 743220; active = well fitted activation curve with a large enough effect in the signal ratio in the repeat runs, not every such curve was filed as active; the % refers to the signal ratio)
How it was run: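 Beta-lactamase reporter under UAS control in GeneBLAzer FXR HEK 293T cells (5000/well) measured with LiveBLAzer FRET substrate after 2 h at room temperature. Compound exposure lasted 16 h at 37C.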

[8] = molecular target: Vitamin D3 receptor (Homo sapiens) (UniProt P11473); assay: qHTS assay to identify small molecule agonists of the vitamin D receptor (VDR) signaling pathway (AID 743222)
Chain of Vitamin D3 receptor (Homo sapiens) (P11473 whole entry, looked up): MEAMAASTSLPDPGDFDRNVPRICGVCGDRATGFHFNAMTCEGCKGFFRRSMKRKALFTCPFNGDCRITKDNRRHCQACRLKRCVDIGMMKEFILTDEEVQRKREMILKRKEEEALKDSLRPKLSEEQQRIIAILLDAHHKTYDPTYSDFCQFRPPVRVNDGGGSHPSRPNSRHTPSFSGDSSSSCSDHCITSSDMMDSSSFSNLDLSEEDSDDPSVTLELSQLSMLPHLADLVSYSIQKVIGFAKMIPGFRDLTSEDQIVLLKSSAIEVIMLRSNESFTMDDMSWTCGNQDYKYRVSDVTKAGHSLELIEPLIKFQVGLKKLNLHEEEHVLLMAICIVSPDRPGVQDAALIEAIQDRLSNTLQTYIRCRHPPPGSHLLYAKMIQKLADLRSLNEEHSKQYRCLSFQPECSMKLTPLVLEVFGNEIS
How it was run: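 Quantitative HTS agonist-mode screen: compounds in DMSO were pin-transferred onto VDR-bla cells and incubated 16 h at 37C, 5% CO2. Reporter activity was detected with LiveBLAzer B/G FRET substrate after 2 h at room temperature.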

[9] = molecular target: Vitamin D3 receptor (Homo sapiens) (UniProt P11473); assay: qHTS assay to identify small molecule antagonists of the vitamin D receptor (VDR) signaling pathway (AID 743223; active = well fitted inhibition curve with a large enough effect in the signal ratio in the repeat runs, not every such curve was filed as active; the % refers to the signal ratio)
How it was run: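 Cells carrying a VDR-driven beta-lactamase reporter (VDR-bla) were co-treated with compound and 3 nM final 1alpha,25-dihydroxyvitamin D3 for 16 h at 37C; reporter activity was measured as FRET substrate fluorescence after 2 h at room temperature.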

[10] = qHTS assay to identify small molecule agonists of the vitamin D receptor (VDR) signaling pathway - cell viability counter screen (AID 743224; active = well fitted curve in the direction sought with a large enough effect in the repeat runs; an effect the other way counts as inactive or inconclusive; also: series mostly up to about 63 µM; nearly all actives have a fitted effect of over 50% in size)
How it was run: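 Viability is measured in the same wells as the VDR-bla reporter assay: after 16 h compound treatment and 2 h substrate loading, CellTiter-Glo is added and luminescence read 30 min later.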

[11] = qHTS assay to identify small molecule antagonists of the vitamin D receptor (VDR) signaling pathway - cell viability counter screen (AID 743225; active = well fitted curve in the direction sought with a large enough effect in the repeat runs; an effect the other way counts as inactive or inconclusive; also: nearly all actives have a fitted effect of over 50% in size)
How it was run: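 HEK293T VDR-bla; cpd + 1a,25-(OH)2D3 3 nM final, 16 h 37C/5% CO2; B/G FRET substrate 2 h RT; then CellTiter-Glo 30 min RT, luminescence.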

[12] = qHTS assay to identify small molecule agonists of the NFkB signaling pathway - cell viability counter screen (AID 1159515); also: series mostly up to about 61 µM; nearly all actives have a fitted effect of over 55% in size
How it was run: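 Multiplexed viability readout: after the 5 hr compound exposure and 1.5 hr FRET substrate step, CellTiter-Glo reagent went into the same NFkB-bla ME-180 wells; ATP luminescence was measured after 30 min at room temperature.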

[13] = qHTS assay to identify small molecule agonists of the endoplasmic reticulum stress response signaling pathway (AID 1159516; active = well fitted activation curve with a large enough effect in the signal ratio in the repeat runs, not every such curve was filed as active; the % refers to the signal ratio)
How it was run: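 Tox21 10K library screened in quantitative HTS format on ESRE-bla HeLa cells, a beta-lactamase reporter under ER stress response element control; 5 hr treatment, FRET read.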

[14] = qHTS assay to identify small molecule agonists of the endoplasmic reticulum stress response signaling pathway - cell viability counter screen (AID 1159517); also: series mostly up to about 61 µM; nearly all actives have a fitted effect of over 50% in size
How it was run: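 Counter-screen wells were identical to the reporter wells. Cells were plated at 1,500 per well and dosed for 5 hr, then read for luminescence 30 min after CellTiter-Glo addition.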

[15] = qHTS assay to identify small molecule antagonists of the retinoid-related orphan receptor gamma (ROR-gamma) signaling pathway - cell viability counter screen (AID 1159520; active = well fitted curve in the direction sought with a large enough effect in the repeat runs; an effect the other way counts as inactive or inconclusive; also: nearly all actives have a fitted effect of over 50% in size)
How it was run: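 Tet-on ROR gamma CHO cells were given compounds for 2 hr, then doxycycline hyclate at 1 uM final, and incubated 16 hr at 37 C. Viability was measured as ATP content by CellTiter-Glo luminescence.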

[16] = molecular target: Nuclear receptor ROR-gamma (Homo sapiens) (UniProt P51449); assay: qHTS assay to identify small molecule antagonists of the retinoid-related orphan receptor gamma (ROR-gamma) signaling pathway (AID 1159521; active = well fitted curve in the direction sought with a large enough effect in the repeat runs; an effect the other way counts as inactive or inconclusive)
How it was run: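 Cells were plated, rested 4 h at 37 C, exposed to compounds for 2 h, then given 1 uM final doxycycline hyclate to induce RORγ expression. After 16 h, ONE-Glo luminescence from the ROR response element reporter was measured.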

[17] = qHTS assay to identify small molecule agonists of the AP-1 signaling pathway - cell viability counter screen (AID 1159525); also: nearly all actives have a fitted effect of over 55% in size
How it was run: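 AP-1-bla ME-180 cells in Opti-MEM with 0.5% dialyzed FBS, compound exposure 5 h at 37 C in 15-point titration. Viability read in the same wells as ATP content by CellTiter-Glo luminescence, normalised to tetra-n-octylammonium bromide and DMSO controls.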

[18] = qHTS assay to identify small molecule agonists of the AP-1 signaling pathway (AID 1159526)
[19] = molecular target: Retinoic acid receptor RXR-alpha (Homo sapiens) (UniProt P19793); assay: qHTS assay to identify small molecule agonists of the RXR signaling pathway (AID 1159527); also: nearly all actives have a fitted effect of over 35% in size; also: potency is read from the fitted curve at half-maximal effect
Chain of Retinoic acid receptor RXR-alpha (Homo sapiens) (P19793 whole entry, looked up): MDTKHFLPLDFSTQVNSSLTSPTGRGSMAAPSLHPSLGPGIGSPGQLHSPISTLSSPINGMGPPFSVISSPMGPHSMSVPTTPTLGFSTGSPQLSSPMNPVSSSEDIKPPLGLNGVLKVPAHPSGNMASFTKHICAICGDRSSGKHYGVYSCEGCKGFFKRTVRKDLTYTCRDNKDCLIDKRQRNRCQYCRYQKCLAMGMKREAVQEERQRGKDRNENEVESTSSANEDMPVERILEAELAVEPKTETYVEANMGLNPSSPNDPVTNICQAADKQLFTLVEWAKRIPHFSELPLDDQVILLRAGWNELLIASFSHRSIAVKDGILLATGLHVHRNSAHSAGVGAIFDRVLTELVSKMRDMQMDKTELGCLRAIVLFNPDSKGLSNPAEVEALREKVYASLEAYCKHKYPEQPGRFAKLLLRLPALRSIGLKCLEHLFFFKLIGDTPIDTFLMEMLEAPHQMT
How it was run: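 Cells plated at 2,000/well, rested 5 hr at 37 C, pin-dosed with DMSO compound solutions, incubated 16 hr, then loaded with B/G FRET substrate for 2 hr at RT before dual-emission fluorescence reading.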

[20] = qHTS assay to identify small molecule antagonists of the farnesoid-X-receptor (FXR) signaling pathway - cell viability counter screen (AID 743221; active = well fitted cell-killing curve with a large enough effect in the repeat runs, not every such curve was filed as active; also: nearly all actives have a fitted effect of over 50% in size)
How it was run: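 Multiplexed counter screen: viability of FXR-bla HEK 293T cells under agonist stimulation by chenodeoxycholic acid (50 uM, final) and test compound for 16 h at 37 C, measured by CellTiter-Glo luminescence in the reporter wells.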

Measured: Potency

N#CCCCCC#N
not listed: [20]
inactive: all other assays above

O=NN1CCOCC1
not listed: [5] | [6] | [7]
inactive: all other assays above

COP(=S)(OC)Oc1ccc(Sc2ccc(OP(=S)(OC)OC)cc2)cc1
not listed: [3] | [5] | [7]
inactive: all other assays above

N#CC(c1ccccc1)c1ccccc1
not listed: [3]
inactive: all other assays above

O=P(OCCCl)(OCCCl)OCCCl
inactive: all assays above

CCCCOC(=O)COC(=O)c1ccccc1C(=O)OCCCC
not listed: [5] | [7] | [8] | [9]
inactive: all other assays above

CC(O)CN(CC(C)O)CC(C)O (centres undefined)
not listed: [6] | [8] | [9] | [20]
inactive: all other assays above

C[C@]12CC[C@H]3[C@@H](CCC4=CC(=O)CC[C@@H]43)[C@@H]1CC[C@@H]2O
not listed: [6] | [20]
inactive: all other assays above

Oc1ccc(Cl)cc1Cl
not listed: [20]
inactive: all other assays above

C=C(C)C#N
inactive: all assays above

CC(C)(C#N)N=NC(C)(C)C#N
not listed: [5] | [7] | [20]
inactive: all other assays above

ClC(Cl)=C(Cl)C(Cl)=C(Cl)Cl
not listed: [5] | [7] | [8] | [9]
inactive: all other assays above

ClCc1ccccn1
not listed: [5] | [6] | [7]
inactive: all other assays above

c1ccc(C2CO2)cc1 (centres undefined)
inactive and 17.4 µM (active): [19]
not listed: [3] | [5] | [7]
inactive: all other assays above

[CH3][Sn]([Cl])([Cl])[Cl]
not listed: [5] | [6] | [7] | [20]
inactive: all other assays above

CCCCSP(=O)(SCCCC)SCCCC
inactive: all assays above
